Common to all, as to experiment: NCI-60 one-dose screen, 48 h (100 = growth as untreated, 0 = no growth, -100 = all killed)
Assay [1] deals with BT-549 breast. As to conditions: 10 µM unless noted.
Assay [2] has as its system MDA-MB-435 melanoma. As to conditions: 10 µM unless noted.
Assay [3] concerns SW-620 colon. As to conditions: 10 µM unless noted.
In assay [4] the test system is MCF7 breast. As to conditions: 10 µM.
Assay [5] concerns HCT-116 colon. As to conditions: 10 µM unless noted.
The subject of assay [6] is HCC-2998 colon. As to conditions: 10 µM unless noted.
Assay [7] deals with KM12 colon. The following applies: 10 µM unless noted.

This is part of a sample that, as a whole, favours compounds with a hit. Of some 83,000 tested, about 20% had one in any assay.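 Note: values are percent growth. 100 is the growth of untreated cells, values between 100 and 0 indicate rising inhibition; between -100 and 0 indicates cell death.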 Unmarked numbers belong to inactive results. Active and inactive are the calls of the source. The calls were made as follows: active = growth percent below 10; inactive = the rest.

For `COC(=O)/C(=C\c1c(-c2ccccc2)[nH]c2ccccc12)S(C)(=O)=O`, the growth in assay [1] was 45.7%; in assay [2] it was 4.05% (active); in assay [3] it was 20.4%; in assay [4], 15.6%; in assay [5], 17.4%; in assay [6], 44.7%. For the same molecule, the growth in assay [7] is 4.53% (active).
For the molecule `CC(=O)c1ccc2oc(=O)n(Cc3ccc(C#N)cc3)c(=O)c2c1`, the growth was 102% in assay [1]; 99.3% in assay [2]; 100% in assay [3]; 98.9% in assay [4]; 110% in assay [5]; 102% in assay [6]. Further, the growth in assay [7] was 102%.
For `O=c1oc2ccc(Br)cc2c(=O)n1-c1ccc(Br)cc1F`, the growth in assay [1] was -19.4% (active); in assay [2], -8.23% (active); in assay [3], 5.96% (active); in assay [4] it was 0.224% (active); in assay [5], -40.2% (active); in assay [6], 1.75% (active). For the same molecule, the growth in assay [7] is -20% (active).
On to `COC(=O)c1c2c(c(C)[n+]([O-])c1C)C(=O)C=C(NCc1ccc(F)c(F)c1)C2=O`, for which the growth in assay [1] is -97.2% (active); in assay [2] it was -92.2% (active); in assay [3], -43% (active); in assay [4] it was -65.7% (active); in assay [5], -53.9% (active); in assay [6] it was -66.5% (active). Also, the growth in assay [7] is -14.9% (active).
Regarding `CCOc1c(Br)cc(C2C(C(=O)OC)=CN(C)C=C2C(=O)OC)cc1OC`, the growth in assay [1] was 78.1%; in assay [2], 47.3%; in assay [3], 58%; in assay [4], 35.9%; in assay [5], 59%; in assay [6], -77.5% (active). For the same molecule, the growth in assay [7] is 61.9%.
For `Nc1no[n+]([O-])c1-c1nnc2c(n1)-c1ccccc1C2=O`, the growth in assay [1] is 80.8%; in assay [2], 18.8%; in assay [3], 29.9%; in assay [4], -48.9% (active); in assay [5], 1.78% (active); in assay [6] it was 68.1%. Further, in assay [7], the growth was 73.1%.
On to `COc1ccc(C2NCCc3c2[nH]c2ccccc32)cc1CN1CCN(c2ccc(F)cc2)CC1` (stereo unspecified), for which the growth in assay [1] was 69.7%; in assay [2], 38.2%; in assay [3] it was 29.6%; in assay [4], 33.9%; in assay [5] it was 41.6%; in assay [6], 17.9%. The growth in assay [7] was 40.4%.
For the molecule `COc1ccc(CN2CCCC(C(=O)c3ccc(C(F)(F)F)cc3)C2)c(O)c1` (stereo unspecified), the growth in assay [1] was 25.7%; in assay [2], -48.9% (active); in assay [3], 13.4%; in assay [4] it was 10.9%; in assay [5] it was 15.9%; in assay [6], 31.8%. In addition, the growth in assay [7] is 18.5%.
On to `Cc1ccc2c(n1)C(=O)C(Oc1ccc(Br)cc1)=CC2=O`, for which the growth in assay [1] was 86.5%; in assay [2] it was 101%; in assay [3], 94%; in assay [4], 85.6%; in assay [5], 87.3%; in assay [6], 101%. Besides, the growth in assay [7] was 102%.
In the case of `COc1cc2nc(-c3cnc(N(C)C)nc3)nc(NC3CCN(Cc4ccccc4)CC3)c2cc1OC`, the growth in assay [1] was -1.66% (active); in assay [2], -83.6% (active); in assay [3] it was -56.3% (active); in assay [4], -65.5% (active); in assay [5], -80.6% (active); in assay [6] it was -92.7% (active). Besides, the growth in assay [7] is -60.9% (active).
As to `O=C(Nc1ccc(Cl)cc1)N1CCN(c2ccc3nncn3n2)CC1`, the growth is 43.4% in assay [1]; -81.4% (active) in assay [2]; -88% (active) in assay [3]; -53.4% (active) in assay [4]; -83.4% (active) in assay [5]; -33.6% (active) in assay [6]. In addition, the growth in assay [7] was -40.8% (active).
As for `CN1C(=O)N(C)C2C1NN=c1s/c(=C\c3ccc(Cl)cc3Cl)c(=O)n12` (stereo unspecified), the growth in assay [1] was 17.4%; in assay [2], -17% (active); in assay [3], 27.8%; in assay [4], 17.7%; in assay [5] it was 8.45% (active); in assay [6], 21.7%. The growth in assay [7] is 6.57% (active).
In the case of `COc1ccc2oc(=O)cc(Cn3cc(Cn4cnc5c4c(=O)n(C)c(=O)n5C)nn3)c2c1`, the growth in assay [1] was 105%; in assay [2] it was 108%; in assay [3], 105%; in assay [4], 92.1%; in assay [5] it was 102%; in assay [6], 95.9%. For the same molecule, in assay [7], the growth is 105%.
In the case of `O=C(Cn1cc(COc2ncnc3c2cnn3-c2ccccc2)nn1)Nc1ccccn1`, the growth in assay [1] is 94%; in assay [2], 98%; in assay [3] it was 102%; in assay [4], 90.4%; in assay [5], 98.2%; in assay [6], 120%. Besides, in assay [7], the growth was 100%.
On to `O=C(CSc1nc2ccccc2c(=O)n1-c1ccccc1)Nc1ccc(C(=O)/C=C/c2ccc(Cl)cc2)cc1`, for which the growth is 111% in assay [1]; 103% in assay [2]; 99.1% in assay [3]; 85.1% in assay [4]; 102% in assay [5]; 109% in assay [6]. The growth in assay [7] was 100%.
`O=c1cc(-c2ccccc2)oc2cc(OCc3cn(Cc4ccc(F)cc4)nn3)cc(OCc3cn(Cc4ccc(F)cc4)nn3)c12`: the growth is 18.8% in assay [1]; 40.9% in assay [2]; 60.3% in assay [3]; 53.3% in assay [4]; 18.2% in assay [5]; 74.1% in assay [6]. In assay [7], the growth is 43.3%.
As to `FC(F)(F)c1cccc(Nc2nc(-c3ccccc3)nc3ncccc23)c1`, the growth was 60.8% in assay [1]; -79.4% (active) in assay [2]; -53% (active) in assay [3]; 68.2% in assay [4]; 28.5% in assay [5]; -68.3% (active) in assay [6]. In addition, in assay [7], the growth is 38.1%.
With `COc1ccc(-c2nc(-c3ccccc3)c(-c3ccccc3)[nH]2)cc1OC1CCCCC1`, the growth in assay [1] was 118%; in assay [2], 84.8%; in assay [3], 88.8%; in assay [4], 73.6%; in assay [5], 88.4%; in assay [6], 90.8%. Also, in assay [7], the growth is 89.3%.

Values taken from PubChem BioAssay (NCI).
